# Screen size: about 2,100 compounds; about 650 (31%) were called active. Roughly 16% stayed inconclusive and do not appear here. Some of the results follow. Values without a mark were called inactive. Calls follow the shape of the dose curve; as a rule, active = well fitted inhibition curve with a large enough effect; inconclusive = small, poorly fitted or top-dose-only effect; inactive = flat fitted curve, though single readings scatter.
# Test: qHTS for inhibitors of Vif-A3G interactions: Cherry picks; also: nearly all actives have a fitted effect of over 80% in size; as to activity, negative = fluorescence increase: % of control where 0% means no effect
# Conditions: HeLa A3G-eYFP + Vif (tagged APOBEC3G with the HIV-1 protein that degrades it), 24 h; Potency: eYFP fluorescence increase; series mostly up to 36.9 µM; activity, negative = fluorescence increase: at the top concentration
# Outline: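 HeLa cells stably expressing A3G-eYFP and Vif, cultured overnight then exposed to compounds at several concentrations for 24 hours at 37 C, 5% CO2; cellular yellow fluorescence (488 nm ex, 500-530 nm em) imaged on Acumen, MG132 positive control.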
# Potency is read from the fitted curve at half-maximal effect.
Compound,Potency,"activity, negative = fluorescence increase"
Cc1ccc(NC(=O)CSc2n[nH]c(-c3ccccn3)n2)cc1,,1.26% [at 46.1 µM]
Cc1cc(NC(=O)COC(=O)c2ccc(S(=O)(=O)N3CCCc4ccccc43)cc2)no1,,-5.52%
O=c1[nH]ncc2c3ccccc3n(Cc3cccc(Cl)c3)c12,23.1 µM (active),
COc1ccccc1C1=NOC(COc2ccc3c(C)cc(=O)oc3c2)C1 (stereo not drawn),,-2.24%
O=[N+]([O-])c1ccc(C2=Nc3cc(Cl)ccc3OC2)cc1,29.1 µM (active),
O=C(NCc1ccc2c(c1)OCO2)c1cc([N+](=O)[O-])ccc1N1CCOCC1,,-3.98%
O=C(Nc1ncc(Cc2ccc(SC(F)F)cc2)s1)c1ccccc1,,-0.547%
COc1ccc(-c2cnc3c(NC=O)cc(-c4cc(OC)c(OC)c(OC)c4)cn23)cc1OC,,-7.24%
Cc1cc2nc(-c3ccc(SCC(=O)Nc4ccc(S(=O)(=O)N5CCCC5)cc4)nc3)[nH]c2cc1C,,-11% [at 46.1 µM]
Cc1ccc(S(=O)(=O)Nc2cc(Cl)c(O)c3ncccc23)cc1,,-0.848%
CN1CCc2c(sc3c2C(=O)NC(c2ccc(-c4ccc(Cl)cc4)o2)N3)C1 (stereo not drawn),11.6 µM (active),
COc1cccc2nccc(/C=C/c3ccc(N(C)C)cc3)c12,20.6 µM (active),
COc1ccccc1/C=N/NC(=S)Nc1cccnc1,,6.65% [at 46.1 µM]
COc1ccc(-c2cc(-c3cccs3)nc3sc(C#N)c(N)c23)cc1,16.4 µM (active),
Cc1cc(N2CCN(c3ccc([N+](=O)[O-])c4cccnc34)CC2)c2ccccc2n1,20.6 µM (active),
COc1cc(/C=C2\C(=N)N3N=CSC3=NC2=O)cc(Br)c1OC(=O)c1ccco1,,12.1% [at 46.1 µM]
CCOc1ccc(NC(=O)/C(C#N)=C/c2ccc(N3CCCC3)c(C)c2)cc1,6.51 µM (active),
COCCN1C(=O)/C(=C/c2ccc(N3CCCC3)cc2)SC1=S,4.61 µM (active),
COc1ccccc1N1CCN(C(=O)c2cc(=O)c3cc(C)ccc3o2)CC1,,-7.42%
O=C(Nc1ccc(N2CCOCC2)cc1)c1cccc2ccccc12,,-3.81%
COc1cc(C(=O)NCCOc2cc(C)cc(C)c2)c(Br)c(OC)c1OC,,2.34%
CC(=O)Nc1ccc(-c2ccnc3c2CC(C(=O)NCc2cccc(Cl)c2)O3)cc1 (stereo not drawn),,-14.7%
Cn1cc(/C=C/c2ccnc3ccccc23)c2ccccc21,23.1 µM (active),
COc1ccc2nc3ccccc3nc2c1NC(=O)c1ccc(Br)cc1,14.6 µM (active),
COC(=O)c1nnn(-c2nonc2N)c1CN1CCc2ccccc21,,0.0341%
O=c1oc2cc(O)ccc2cc1-c1nc(-c2ccc(Cl)c(Cl)c2)cs1,1.84 µM (active),

Compound,Potency,"activity, negative = fluorescence increase"
O=C1/C(=C/c2ccccc2)CN(C(=O)CCN2CCOCC2)C/C1=C\c1ccccc1,,-8.81%
CCS(=O)(=O)N1N=C(c2ccc(C)cc2)CC1c1cc2ccc(OC)cc2nc1Cl (stereo not drawn),,-5.93% [at 46.1 µM]
COc1ccc(S(=O)(=O)N2N=C(C)Oc3ccccc3C2=O)cc1,,-6.59%
COc1cccc(/C=N/NC(=O)c2[nH]nc3c2CCc2ccccc2-3)c1,,-3.68%
O=C(OCC12CC3CC(CC(C3)C1)C2)c1ccc(NCc2cc(O)ccc2O)cc1,,1.57% [at 46.1 µM]
CC(=O)n1cc(/C=N/NC(=O)c2sc(C)nc2C)c2ccccc21,,-0.408%
O=C1OC(/C(=C\Nc2cc(Cl)ccc2O)[N+](=O)[O-])c2ccccc21 (stereo not drawn),,-18.2%
CCCN1C=CC(=CC=C(C#N)C#N)C=C1,15.8 µM (active),
Cc1cccc2cc3c(N)c(C(=O)Nc4ccc(N5CCOCC5)cc4)sc3nc12,14 µM (active),
CCOc1ccc(-n2nnnc2SCC(=O)c2ccccc2)cc1,,-0.934%
Cc1ccc(S(=O)c2ccc([N+](=O)[O-])c3nonc23)cc1 (stereo not drawn),20.6 µM (active),
CN(C)c1ccc(C=C2SC(=S)N(Cc3ccco3)C2=O)cc1,2.8 µM (active),
CCCCN1C(=O)c2cccc3cc(O)cc(c23)C1=O,16.4 µM (active),
O=c1c2cc3ccccc3n2cnn1Cc1ccccc1F,,-10.9%
CCn1cc2nc(SCC(=O)Nc3ccc(C)cc3C)n(Cc3ccc(C)cc3)c(=O)c2n1,,-5.28% [at 46.1 µM]
CC(C)OC(=O)c1ccc(NCc2cc(O)ccc2O)cc1Cl,,-11.5%
CCCn1c(C2CCCN2c2nc(-c3cccc(Br)c3)cs2)nc2ccccc21 (stereo not drawn),,3.02% [at 46.1 µM]
Nc1ccc(/C=C/c2cc(Cl)nc3ccccc23)cc1,20.6 µM (active),
N#Cc1c(NC(=O)/C=C/C(=O)O)sc2c1CCN(Cc1ccccc1)C2,,-27.1% [at 46.1 µM]
O=C(/C=C/c1ccncc1)c1cc(Cl)ccc1O,,-5.76% [at 46.1 µM]
Cc1cccc(C(=O)Nc2nnc(C3=COCCO3)o2)c1,,7.13% [at 46.1 µM]
Cc1ccc(C(=O)c2cc([N+](=O)[O-])ccc2N2CCOCC2)cc1C,,-7.92%
Cc1oc(C)c2c(=O)ccc3c(c12)OC(N)=C(C#N)C3c1ccc(F)cc1 (stereo not drawn),,-17.8% [at 46.1 µM]
CC(C)=CCn1c2ccc(NC(=O)NCc3ccc(F)cc3)cc2c(=O)n1C,,-6.27%
CCN(CC)c1ccc2cc(-c3nc4ccccc4n3C)c(=O)oc2c1,16.4 µM (active),
CCN(CCCN(C)C)c1ccc(/C=C/c2ccnc3ccccc23)cc1,18.4 µM (active),

Compound,Potency,"activity, negative = fluorescence increase"
CCCCNc1c(-c2ccc(SC3CCCCC3)cc2)nc2cnccn12,2.8 µM (active),
COc1ccc(-n2nnnc2-c2ccccc2)cc1,,-2.72%
O=C(NN=Cc1c(O)ccc2ccccc12)c1ccc2c(c1)OCO2,,-26.3% [at 46.1 µM]
COc1ccccc1NC(=O)Cc1ccc(-c2ccccc2)cc1,,5.42% [at 46.1 µM]
COc1cc(/C=C/C(C)=NNc2ccccc2)ccc1O,,-7.3%
CCOC(=O)N1CCC(Nc2nc3ccccc3nc2NS(=O)(=O)c2ccc(Cl)cc2)CC1,,0.827% [at 46.1 µM]
CC(=O)Nc1ccc(-c2ccnc3c2CC(C(=O)Nc2cccc(N(C)C)c2)O3)cc1 (stereo not drawn),,-0.193%
Fc1ccc2nc3[nH]c4ccccc4c3nc2c1,1.4 µM (active),
COc1ccc(/C=C/c2ccnc3ccccc23)c(OC)c1,,-24.9% [at 46.1 µM]
CCOC(=O)C1=C(Cc2ccc(F)cc2)C(=O)c2ccccc2C1=O,20.6 µM (active),
N#C/C(=C/c1ccc(-c2ccc([N+](=O)[O-])cc2)o1)C(=O)Nc1nc(-c2cccs2)cs1,,-19.8% [at 46.1 µM]
CSc1nc(Sc2ccccc2Cl)c2ccccc2n1,,-4.7%
COc1ccc(NC(=S)NN(C)C(=S)Nc2ccc(OC)cc2)cc1,,-10.7%
CC(=O)c1sc2nc(-c3cccs3)cc(C(F)(F)F)c2c1N,7.31 µM (active),
COc1ccc(C2=NOC(C(=O)NCc3ccc(F)cc3)C2)cc1OC (stereo not drawn),,-2.75%
CCN(Cc1ccccc1)c1ccc(/C=C/c2nccc3ccccc23)cc1,20.6 µM (active),
O=C(N/N=C\C=C\c1ccc([N+](=O)[O-])o1)c1cccs1,15.8 µM (active),
CC(=O)Nc1cccc(-c2ccnc3c2CC(C(=O)NCc2cccs2)O3)c1 (stereo not drawn),,-2.02%
Nc1nonc1-c1nc2ccccc2n1CC(=O)Nc1cccc(C(F)(F)F)c1,25.9 µM (active),
CCC1=Nc2cc(C(=O)NCc3cccnc3)ccc2Sc2ccc(C)cc21,,-8.44%
CCS(=O)(=O)C1=NN2C(=N)/C(=C\c3ccc(SCc4ccco4)o3)C(=O)N=C2S1,,-18.8% [at 46.1 µM]
NC(=O)CSc1nc2c(sc3ccccc32)c(=O)n1CCCC(=O)NCC1CCCO1 (stereo not drawn),,-1.95% [at 46.1 µM]
CN(/N=C/c1ccc(N(C)C)cc1)C1=NS(=O)(=O)c2ccccc21,17.7 µM (active),
COc1ccc(NC(=O)C(NC(=O)/C=C\c2ccc3c(c2)OCO3)c2ccccc2)cc1 (stereo not drawn),,-4.24% [at 46.1 µM]
Cc1ccc(-c2cc(-c3ccco3)c3c(N)c(C(=O)NN)oc3n2)cc1,20.6 µM (active),
O=C1NC(=Nc2ccc(O)cc2)S/C1=C/c1ccco1,,0.269%

Compound,Potency,"activity, negative = fluorescence increase"
CCC(=O)Nc1nc2ccc(NC(=O)c3cc(OC)c(OC)c(OC)c3)cc2s1,,0.0932%
COc1ccc(-c2ccc3c(c2)S(=O)(=O)c2cccc(C(=O)NCCOc4ccccc4)c2C3=O)cc1OC,12.5 µM (active),
Cc1noc(C)c1COc1cccc(C(=O)OC(C)C(=O)Nc2ccc3c(c2)OCO3)c1 (stereo not drawn),,-0.108%
CC1CC(C)(C)Nc2ccc(OC(=O)c3ccco3)cc21 (stereo not drawn),20.6 µM (active),
COC(=O)COc1cccc2c(=O)n(CC(=O)NCc3ccccc3)ccc12,,-15.8%
CCn1c(SCC(=O)Nc2cccc(O)c2)nc2c1c(=O)n(C)c(=O)n2C,,2.18% [at 46.1 µM]
Cc1cc(NC(=O)CSc2nc(-c3cccs3)nc3ccccc23)no1,,-19.4%
Cc1cccc(-n2c(N)c(-c3nc4ccccc4n3C)c3nc4ccccc4nc32)c1,,-4.05% [at 46.1 µM]
O=C(COC(=O)c1ccc(NS(=O)(=O)c2cccs2)cc1)NCc1ccco1,,-2.14%
COc1ccccc1-c1nnc2sc(-c3cc4ccccc4o3)nn12,,-6.49%
CN(C)c1ccc(/C=C(/C#N)C(=O)NCc2ccccc2)o1,14.6 µM (active),
COCCCNC(=S)N/N=C/c1ccc(OC)cc1,,10.1% [at 46.1 µM]
O=[N+]([O-])c1cc(Cl)c2cccnc2c1O,,-10.9% [at 46.1 µM]
O=C(NCc1ccccc1)C(=O)NCC1COc2ccccc2O1 (stereo not drawn),,-0.45%
CC(=O)Nc1cccc(-c2ccnc3c2CC(C)(C(=O)NCc2ccccc2)O3)c1 (stereo not drawn),,-10.7%
COc1ccc(-c2ccnc(-c3ccc(O)cc3)n2)cc1,,-14.4%
COc1ccc(S(=O)(=O)N2CCN(C(=O)c3ccc([N+](=O)[O-])o3)CC2)cc1,,1.28%
CCOC(=O)c1c(Nc2ccc(Cl)cc2)sc(/C=C2\C=Nc3ccccc32)c1O,13 µM (active),
COc1ccc(-c2nnc(NC(=O)c3ccc([N+](=O)[O-])o3)o2)c(OC)c1,,-1.94% [at 46.1 µM]
CN1C(=O)/C(=C/c2ccccc2OCc2ccc(F)cc2)N(C)C1=S,23.1 µM (active),
COc1cc(C2c3cc4c(cc3OC(C)(N3CCCC3)C2C)OCO4)cc(OC)c1OC (stereo not drawn),,-11.6%
CC(NC1=CC(=O)c2cccnc2C1=O)C(O)c1ccccc1 (stereo not drawn),,-0.502%
Cc1cc2nc3c(=O)n(Cc4ccccc4)c(=O)[nH]c3nc2cc1N,6.27 µM (active),
Cc1c(C(=O)N/N=C/C(C)C)[nH]c2c([N+](=O)[O-])cccc12,,-0.808%
O=C(N/N=C/c1ccc(Cl)cc1)c1cc2c(s1)-c1ccccc1CC2,,-9.15%

# Source: PubChem BioAssay AID651812 (National Center for Advancing Translational Sciences (NCATS), 2012)
